PKM2 act: activators of human pyruvate kinase M2; purified PKM2, Kinase-Glo ATP luminescence, activation; response scale: 0% is enzyme alone, no compound; AID 1631; actives 0.34% (n = 260,000); Potency, µM (highest dose often 57.5 µM), inactives show top-dose activation, actives largely listed as activators; P14618; further: potency means the concentration at half of the fitted maximal effect; on the % scale 0 is the no-effect control and ±100 the full control effect; nearly all actives have a fitted effect of over 55% in size
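hPK-M2, >95% pure; 0.1 mM ADP / 0.5 mM PEP final; imidazole pH7.2 buffer w/ 7 mM MgCl2, 50 mM KCl; 1 h RT; Kinase-Glo lum. Intermediate enzyme activity for dual inhibitor/activator qHTS.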
IL-2 act: IL-2 activation; IL-2 activation reporter assay, cell-based qHTS; stimulated with anti-CD3/CD4/CD28 beads; in transgenic mouse T cells; activation, % (series mostly up to about 46 µM); actives 0.065% (n = 360,000); AID 652025; in the data active means activation above about 50%; inconclusive means mostly about 30% to 49%; further: 0% is about no effect
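First, unstimulated transgenic mouse T cells were exposed to compound for 60 min. Next, anti-CD3/anti-CD4-coated beads with anti-CD28 were added. Finally, after 18 h at 37 degrees C, EGFP and DsRed were imaged.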
Vif-APOBEC3F blk: Vif-A3F binding inhibition. HeLa A3F-eYFP + Vif (tagged APOBEC3F with the HIV-1 protein that degrades it), YFP fluorescence increase. Potency, µM (titrated, usually from 46.1 µM), inactives show at the highest dose activity, negative = active. actives 0.2% (n = 390,000); further: potency means the concentration at half of the fitted maximal effect; % of control where 0% means no effect; nearly all actives have a fitted effect of over 65% in size
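HeLa cells stably expressing Vif plus C-terminally eYFP-tagged A3F were seeded, incubated overnight at 37 deg C, dosed with compound, incubated overnight again at 37 deg C. Yellow fluorescence (Ex 488/Em 500-530) reported blocked Vif-mediated A3F-eYFP degradation.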
Vif-A3G inh: blocks the Vif interaction with human APOBEC3G. HeLa A3G-eYFP + Vif (tagged APOBEC3G with the HIV-1 protein that degrades it), YFP fluorescence, overnight. Potency, µM (top dose mostly 46.1 µM), for inactives: top-dose activity, negative = active, most hits filed as inhibitors. actives 0.076% (n = 410,000); further: potency means the concentration at half of the fitted maximal effect; on the % scale 0 is the no-effect control and ±100 the full control effect; nearly all actives have a fitted effect of over 60% in size
Target sequence (Q9HC16 whole entry, looked up): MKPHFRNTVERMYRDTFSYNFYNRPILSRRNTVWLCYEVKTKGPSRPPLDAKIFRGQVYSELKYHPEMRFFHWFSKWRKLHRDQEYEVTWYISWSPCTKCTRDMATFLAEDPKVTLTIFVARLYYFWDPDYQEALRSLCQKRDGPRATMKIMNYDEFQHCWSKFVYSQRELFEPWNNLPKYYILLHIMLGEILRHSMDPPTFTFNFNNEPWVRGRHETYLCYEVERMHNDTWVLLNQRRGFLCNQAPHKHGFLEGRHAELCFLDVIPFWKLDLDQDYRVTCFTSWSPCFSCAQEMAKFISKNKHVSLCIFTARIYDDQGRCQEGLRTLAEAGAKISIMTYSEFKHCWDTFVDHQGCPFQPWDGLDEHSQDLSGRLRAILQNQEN
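HeLa cells stably expressing Vif and C-terminally eYFP-tagged A3G, seeded overnight at 37 deg C, then exposed to compound by pintool overnight at 37 deg C. Rise in yellow fluorescence (Ex 488/Em 500-530, Acumen) marks blocked Vif-driven A3G degradation.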
* = called active by the depositor; ? = inconclusive; · = no result given. A selection: hits, their analogues and other compounds. The true share with any hit is near 0.53%. Unless noted, the call rests on the fitted dose curve; in most records, active means well fitted curve in the direction sought with a large enough effect; inconclusive means small, poorly fitted or top-dose-only effect, or another doubt; inactive means no such curve, though single readings can be large; an effect the other way counts as inactive or inconclusive.

SMILES	PKM2 act	IL-2 act	Vif-APOBEC3F blk	Vif-A3G inh
O=C1Nc2ccccc2/C1=C\C(=O)c1ccccc1	·	-3	-8%	?
O=C1C(Cl)=C(Nc2ccccc2O)C(=O)N1c1ccccc1	21%	-3	1%	-10%
c1ccc2c(c1)Cc1cc3ccccc3nc1-2	-44%	1	10µM*	?
CCc1cccc(CC)c1NC(=S)NCCc1ccc(O)c(O)c1	22µM*	0	-10%	-18%
CCCN1CC=C2C(C#N)=C(N)C(C#N)(C#N)C(c3cccc(OC)c3OC)C2C1 (stereo unspecified)	-8%	-1	0%	-14%
CCCCCn1c(=O)[nH]c2cc(C(=O)Nc3cc(OC)cc(OC)c3)ccc2c1=O	·	·	28µM*	-1%
COC(=O)CSC1=C(C#N)C(c2ccccc2F)CC(=O)N1 (stereo unspecified)	28µM*	1	-4%	-15%
O=C(OCCC12CC3CC(CC(C3)C1)C2)c1ccc(NCc2cc(O)ccc2O)cc1	·	-1	?	?
CCN1/C(=C/c2ccc3ccccc3[n+]2CC)C=Cc2ccccc21	-79%	7	13µM*	?
Cc1ccc(CNc2nc3ccc(Cl)cc3n3nnnc23)cc1	·	·	7.1µM*	3%
CCOc1ccc(CCNC(=O)CCCn2c(=O)c3cccn3c3cccnc32)cc1	·	·	-10%	-2%
O=C(NCc1ccccc1)c1ccc2c(c1)N(Cc1ccc(F)cc1)CCS2	·	·	8%	0%
COCCCNc1oc(-c2ccc(COc3ccccc3C)o2)nc1C#N	·	·	3%	-4%
CSCCOC(=O)c1[nH]c2c(c1C)C(=O)CC(c1ccco1)C2 (stereo unspecified)	22µM*	-4	2%	?
C=CCN1C=CC(=C/C=C(/C#N)C(=O)OCC)C=C1	-7%	28	11µM*	?
Cc1occc1-c1nnc(SCCCC(=O)c2ccc(F)cc2)n1C	25µM*	0	-2%	-4%
CCOc1ccc(CNC(=O)C2CCN(c3nc4ccccc4nc3C(F)(F)F)CC2)cc1OC	·	·	3%	-2%
CCc1cnc2c(c1SC(C(C)=O)C(=O)N(C)C)c(=O)n(C)c(=O)n2C (stereo unspecified)	·	·	?	2%
Cn1c(=O)oc2cc(S(=O)(=O)Nc3ccccc3O)ccc21	14µM*	2	-2%	?
COc1ccccc1N1C(=O)C(Cl)=C(Nc2ccccc2O)C1=O	14%	-2	22µM*	?
COc1ccccc1S(=O)(=O)Nc1ccc(S(=O)(=O)Nc2nccs2)cc1	·	0	-9%	3%
Cc1ccc(NC(=O)/C=C/c2ccc([N+](=O)[O-])s2)c(C)c1	6%	0	10µM*	?
COc1ccc2[nH]c3c4c(ccc3c2c1)C(=O)C=CC4=O	1.3µM*	-5	11%	?
c1ccc2c(CCc3c[nH]c4ccccc34)ccnc2c1	·	·	·	11µM*
CC(CNC(=O)c1ccc(Nc2nc3ccccc3n3nnnc23)cc1)c1ccccc1 (stereo unspecified)	·	·	-13%	1%
SMILES	PKM2 act	IL-2 act	Vif-APOBEC3F blk	Vif-A3G inh
CC1CC(=O)C2=C(C1)OC(N)=C(C#N)C2c1coc2ccccc2c1=O (stereo unspecified)	1%	-1	11µM*	-15%
O=S(=O)(Nc1nc2ccccc2nc1NCc1ccco1)c1ccccc1	6%	0	6%	-4%
CCC(=O)N1CCc2cc(S(=O)(=O)CCC(=O)N3CCN(c4cc(C)ccc4C)CC3)ccc21	·	·	-11%	0%
COc1cccc(Cn2c3ccc(NC(=O)CCc4ccc(F)cc4)cc3c(=O)n2C)c1	·	-1	·	4µM*
COc1ccccc1NC(=O)N(Cc1ccco1)Cc1cc2ccc(C)c(C)c2[nH]c1=O	16µM*	-1	-9%	?
Cc1ccc(CCNC(=O)c2ccc3c(c2)N(Cc2ccccc2F)C(=O)c2ccccc2S3=O)cc1 (stereo unspecified)	·	·	-2%	1%
Cc1ccc2c(c1)C(c1ccc(F)cc1)N(C(=O)c1cccc(C(F)(F)F)c1)CC(=O)N2 (stereo unspecified)	·	·	-5%	-3%
CCCCc1nn2c(=O)cc(COC(=O)c3ccc(NC(=O)c4ccccc4Cl)cc3)nc2s1	·	·	-7%	4%
Cc1cc(=O)oc2cc(NS(=O)(=O)c3ccc(F)cc3)ccc12	?	-4	3%	-2%
Cc1ccc(-c2nc3ncccc3o2)cc1NC(=O)c1ccc([N+](=O)[O-])o1	2%	0	22µM*	0%
CCOCCc1nn2c(=O)cc(COC(=O)C(CC)c3ccccc3)nc2s1 (stereo unspecified)	·	·	0%	1%
CC(Oc1ccccc1)C(=O)Nc1cccc(-c2cn3cccnc3n2)c1 (stereo unspecified)	·	·	-1%	-10%
CN(C)c1ccc(/C=N/NC(=O)c2ccccc2Cl)cc1	-2%	0	2%	10µM*
CC(=O)Nc1sc(N/N=C/c2ccccc2F)nc1-c1ccc(C)cc1	10µM*	0	2%	0%
Cn1c(Cn2cnc3ccccc32)nc2ccccc21	?	2	-1%	3%
Cc1ccc(Nc2nc3ccccc3c(=O)s2)cc1C	-19%	0	2%	2%
Cn1cccc1/C=C1\SC(=Nc2ccccc2)NC1=O	-3%	0	-7%	?
COc1ccc(C2=NOC(C(=O)Nc3cc(C)on3)C2)cc1OC (stereo unspecified)	3.5µM*	0	5%	-2%
COc1ccccc1NC(=O)C1=C(C)NC(=O)NC1c1ccccc1[N+](=O)[O-] (stereo unspecified)	25µM*	-4	-28%	-1%
O=C(Nc1ccc(Cl)c(S(=O)(=O)N2CCOCC2)c1)[C@@H]1CCCN1C(=O)c1cccs1	·	1	2%	-4%
COc1ccc(Cn2c(=O)[nH]c3cc(C(=O)N4CCN(c5ccccc5OC)CC4)ccc3c2=O)cc1	28%	2	-9%	0%
Cc1ccc(OC(=O)c2ccc3nc(C)sc3c2)cc1	5%	394*	-226%	-75%
CCOc1cc([N+](=O)[O-])cc2c1C(=O)Nc1ccccc1O2	4%	2	22µM*	?
Nc1c(C(=O)O)sc2nc3c(cc12)CCCC3	-4%	2	2%	3%
CCn1c(N)c(C(=O)NCc2ccc3c(c2)OCO3)sc1=S	5µM*	-2	-1%	-10%
SMILES	PKM2 act	IL-2 act	Vif-APOBEC3F blk	Vif-A3G inh
O=C(Nc1cccc(C(F)(F)F)c1)c1ccc(Cn2cc(Br)cn2)o1	15%	-1	-1%	0%
Cc1sc2nc(CN3CCN(c4ccc(O)cc4)CC3)[nH]c(=O)c2c1C	1.3µM*	-1	-1%	-6%
COc1cc(S(=O)(=O)Nc2ccc(C)cc2)ccc1N=Cc1c(C)c(C#N)c(=O)n(C)c1O	-7%	448*	-6%	2%
Cc1cccc(-c2noc(-c3ccc(NCc4ccco4)c([N+](=O)[O-])c3)n2)c1	·	·	10µM*	1%
CCOC(=O)Nc1cc2c(c(N)n1)N=C(c1ccccc1)CN2	·	-2	22µM*	?
COc1cccc(-c2ccc3c(N)c(C(=O)c4ccc(Br)cc4)sc3n2)c1	·	·	7.9µM*	?
COc1ccc(OC)c2sc(NC(=O)CCS(=O)(=O)c3ccccc3)nc12	·	-5	3%	11µM*
CC(C)(C)C(=O)c1sc2nc(-c3cccs3)cc(C(F)(F)F)c2c1N	-5%	-1	2.8µM*	?

Source: PubChem (National Center for Advancing Translational Sciences (NCATS))
